High-throughput results: PubChem BioAssay, Broad Institute
In the library only some 7.8% were active in any assay of this set; here they are far more common.
Shh pathway inh: Sonic Hedgehog pathway inhibition. Shh-LIGHT2 Gli-luciferase reporter, 30 h. inhibition, % (test concentration not listed). 22,000 tested, 2.1% active;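 active = mean inhibition across valid replicates above about 65%, limit read from the data; inconclusive = mean under the limit, yet half or more replicates past it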;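 note: pathway switched on by Shh-conditioned medium diluted 1 in 25 in low serum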
MITF inhib: MITF inhibition. TRPM1 promoter luciferase, luminescence, 24 h. inhibition, % (no concentration beside the values). 37,000 tested, 0.28% active; in the data active = inhibition above about 85%; inconclusive = no clear call, values can overlap the other calls; inactive = below about 68%;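 note: human melanocyte line stably carrying TRPM1 promoter luciferase reporter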
NOMO-1 viab: STK33 inhibitor candidate reducing NOMO-1 cell viability; inhibition, % (no concentration beside the values); 37,000 tested, 7.5% active; AID 2330; NOMO-1 AML viability, CellTiter-Glo luminescence, 72 h; in the data active = inhibition above about 80%; inconclusive = no clear call, values can overlap the other calls
* marks the source's active call; other numbers are inactive results; u = inconclusive; x = no result shown.

SMILES	Shh pathway inh	MITF inhib	NOMO-1 viab
C[C@@H]1CN([C@@H](C)CO)C(=O)c2cccc(NC(=O)Nc3ccccc3)c2O[C@@H]1CN(C)Cc1ccc2c(c1)OCO2	-53.9	-9.0	35.1
CCCCc1ccc2nc(NC(=O)OC)[nH]c2c1	41.0	19.8	119.7*
COc1ccc(NC(=O)Nc2ccc3c(c2)CC(=O)N([C@@H](C)CO)C[C@H](C)[C@@H](CN(C)Cc2ccc(-c4ccccc4)cc2)O3)cc1	4.7	4.2	12.8
O=c1oc(-c2cccc(Cl)c2)nc2c1cnn2-c1ccccc1	-8.3	-7.1	115.0*
CC1(C)CC(=O)C2=C(C1)NC(SCC(=O)Nc1ccccc1)=C(C#N)C2c1ccco1 (stereo unspecified)	x	-22.2	43.7
CC(=O)c1cn(CC(=O)Nc2cccc(C(F)(F)F)c2)c2ccccc12	x	40.5	51.8
C=C1[C@@H](C2=CC(=O)OC2)CC[C@@]2(O)[C@@H]1CC1[C@H]2CC[C@@H]2C[C@@H](O[C@H]3O[C@@H](C)[C@@H](O[C@@H]4O[C@H](CO[C@@H]5O[C@H](CO)[C@@H](O)[C@H](O)[C@H]5O)[C@@H](O)[C@H](O)[C@H]4O)[C@H](OC)[C@H]3O)CC[C@]12C (stereo partly specified)	26.9	x	x
CCOC(=O)c1c(NC(=O)CSc2nc3c(cc2C#N)CCCC3)sc2c1CCCC2	x	-68.9	-23.4
CCN(CC)c1ccc2cc(C(=O)Nc3ccccc3)c(=N)oc2c1	-13.5	-97.5	15.1
C[C@H](CO)N1C[C@H](C)[C@H](CN(C)Cc2ccc3c(c2)OCO3)Oc2ccc(NC(=O)Nc3ccc4c(c3)OCO4)cc2C1=O	19.2	1.3	93.4*
N#Cc1c(NC(=O)CCn2cnc3ccccc3c2=O)sc2c1CCC2	x	-21.1	7.5
C[C@H](CO)N1C[C@H](C)[C@@H](CN(C)S(=O)(=O)c2ccccc2)Oc2ccc(NC(=O)Nc3ccc(C(F)(F)F)cc3)cc2C1=O	7.9	u	68.6
O=[N+]([O-])c1ccccc1NCCNS(=O)(=O)c1ccc(Br)cc1	x	2.1	-17.1
C[C@H]1CN([C@@H](C)CO)C(=O)Cc2cc(NC(=O)C3CCCCC3)ccc2O[C@H]1CN(C)Cc1ccc(Oc2ccccc2)cc1	27.8	-10.1	26.6
COC(=O)c1ccc(NC(=O)CSC(=S)N2CCOCC2)cc1	67.9*	6.5	16.2
Cc1cc(C(=O)Nc2cccc3c2O[C@H](CN(C)Cc2ccc(C(=O)Nc4ccccc4N)cc2)[C@@H](C)CN([C@H](C)CO)C3=O)n(C)n1	x	1.2	62.5
COc1ccc(OC)c(-n2c(CN3CCC(C(N)=O)CC3)nc3ccccc3c2=O)c1	x	3.5	27.1
CCn1c(SCc2nc3ccccc3c(=O)[nH]2)nnc1-c1ccc(Cl)cc1	x	-7.4	-13.2
COc1ccccc1Nc1ncnc2c1cnn2Cc1ccccc1	x	-5.3	-25.8
C[C@@H]1CN([C@H](C)CO)C(=O)Cc2cc(N(C)C)ccc2O[C@@H]1CN(C)Cc1ccc(Cl)c(Cl)c1	7.1	-1.9	98.6*
O=C1c2c(O)ccc(O)c2C(=O)c2c(NCCNCCO)ccc(NCCNCCO)c21	3.2	95.9*	120.1*
COc1ccccc1-n1nnnc1SCC(=O)Nc1ccc(Br)cc1	x	-2.8	20.5
C[C@H](CO)N1C[C@H](C)[C@H](CN(C)S(=O)(=O)c2ccccc2)Oc2ccc(NC(=O)Nc3ccc(C(F)(F)F)cc3)cc2CC1=O	-11.9	29.7	127.7*
C[C@@H]1CN([C@@H](C)CO)C(=O)Cc2cc(NC(=O)CCCN(C)C)ccc2O[C@@H]1CN(C)Cc1ccc(Oc2ccccc2)cc1	-49.1	-0.6	20.6
Cc1ccc(S(=O)(=O)N(C)C[C@@H]2Oc3c(NC(=O)CCCCCC(=O)Nc4ccccc4N)cccc3C(=O)N([C@@H](C)CO)C[C@H]2C)cc1	x	-2.6	66.9
SMILES	Shh pathway inh	MITF inhib	NOMO-1 viab
N#Cc1cc2c(nc1SCC(=O)Nc1cccc(F)c1)CCCC2	x	-28.4	92.4*
CCNc1cc(N)[n+](CC)c2n[nH]c(N)c12	4.7	1.3	105.8*
C[C@@H]1CN([C@H](C)CO)C(=O)c2cc(NS(=O)(=O)c3ccccc3)ccc2O[C@H]1CN(C)Cc1ccc(-c2ccccc2)cc1	x	9.9	107.2*
COc1ccc(CN(C)C[C@@H]2Oc3ccc(NC(=O)Nc4ccc(C(F)(F)F)cc4)cc3CC(=O)N([C@H](C)CO)C[C@@H]2C)cc1	x	32.0	118.3*
C[C@H](CO)N1C[C@H](C)[C@H](CN(C)Cc2ccc(Oc3ccccc3)cc2)Oc2ccc(NS(=O)(=O)c3cccs3)cc2CC1=O	16.7	-3.9	31.7
Cc1ccc(S(=O)(=O)N(C)C[C@@H]2Oc3ccc(NC(=O)NC4CCCCC4)cc3CC(=O)N([C@H](C)CO)C[C@@H]2C)cc1	-22.7	27.1	123.9*
O=C(O)CCC(=O)N1N=C(c2cccs2)CC1c1ccco1 (stereo unspecified)	x	-4.8	0.1
